High-throughput results: PubChem BioAssay, National Center for Advancing Translational Sciences (NCATS)
ATXN2 expr inh: inhibitors of ATXN2 expression; HEK-293 ATXN2-luciferase reporter, luminescence, 24 h; Potency, µM (doses to about 57 µM), hits mostly inhibitors; 360,000 tested, 0.72% active; AID 1745845; note: nearly all actives have a fitted effect of over 55% in size
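qHTS (up to 57 uM final) was run with 24 h compound exposure of reporter cells at 37 °C. Each well was multiplexed: SteadyGlo luminescence measured ATXN2-luciferase expression after a fluorogenic Gly-Phe-AFC viability readout (25 uM final).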
KB-V1 cytotox: KB-V1 MDR subline cytotoxicity; KB-V1 MDR cells viability, CellTiter-Glo, 72 h; Potency, µM (highest dose often 46.1 µM), hits mostly cytotoxic; 400,000 tested, 3.4% active; AID 1347076; note: nearly all actives have a fitted effect of over 60% in size
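KB-V1 cells (P-gp-expressing MDR subline of KB-3-1) in phenol-red-free DMEM with 10% FBS were exposed to library compounds over a concentration series for 72 h at 37 degrees C. Viability read by CellTiter-Glo luminescence; concentration-effect curves fitted after normalization.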
HT1080NT lethal: kills 2HG-producing HT-1080-NT fibrosarcoma cells; 360,000 tested, 1.6% active; HT-1080-NT fibrosarcoma viability, CellTiter-Glo ATP luminescence, 48 h; Potency, µM (titrated, usually from 46.1 µM), actives largely listed as cytotoxic;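 note: NT is the 2HG producing partner of a matched IDH1 knockdown line; nearly all actives have a fitted effect of over 55% in size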
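Viability by CellTiter-Glo luminescence after 48 h compound exposure at 37C of HT-1080-NT cells (750/well, RPMI, 5% FBS). % activity scaled between DMSO wells and medium-only wells, then curve-fitted and categorized by curve class.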
KB-3-1 cytotox: KB-3-1 parental cell cytotoxicity; KB-3-1 viability, CellTiter-Glo ATP luminescence, 72 h; Potency, µM (doses to about 46.1 µM), actives largely listed as cytotoxic; 400,000 tested, 1.4% active; note: nearly all actives have a fitted effect of over 60% in size
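Here the drug-naive KB-3-1 line serves as comparator for MDR sub-line selectivity; cells received compound titrations, 72 h at 37 °C, then CellTiter-Glo readout.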
HT1080 IDH1KD tx: kills HT-1080 cells with IDH1 knockdown; HT-1080 IDH1 knockdown viability, ATP luminescence, 48 h; Potency, µM (top dose mostly 46.1 µM), most hits filed as cytotoxic; 360,000 tested, 2% active
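IDH1KD HT-1080 cells, 750/well, RPMI + 5% FBS; compound pinned after 2 h settling; 48 h, 37 °C; CellTiter-Glo luminescence; % activity normalised to DMSO and no-cell wells; curves fitted, classed by r2 and efficacy.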
ATXN viability: cell viability loss in ATXN counter-screen; S2 cells (HEK-293 line with an ATXN2-luciferase reporter) viability, CellTiter-Fluor protease fluorescence, 24 h; Potency, µM (top dose mostly 56.7 µM), actives largely listed as cytotoxic; 400,000 tested, 0.49% active; AID 651635; note: nearly all actives have a fitted effect of over 40% in size
Hits are given with their value; 0 = inactive; ? = inconclusive; - = no result shown; [ ] = another dose, or the depositor's remark. This is a sample that favours compounds with a hit; in the whole collection about 6.2% have one here. Calls come from the whole dose curve; as a rule, active = well fitted curve in the direction sought with a large enough effect; inconclusive = small, poorly fitted or top-dose-only effect, or another doubt; inactive = no such curve, though single readings can be large; an effect the other way counts as inactive or inconclusive.

SMILES | ATXN2 expr inh | KB-V1 cytotox | HT1080NT lethal | KB-3-1 cytotox | HT1080 IDH1KD tx | ATXN viability
Cc1ccc(CCNC(=O)C2CCCN(C(=O)N(C)C)C2)cc1 (centres undefined) | 0 | ? | 0 | 0 | 0 | 0
CC(C)OC(=O)NCCOC(=O)Nc1cccc(Cl)c1 | 0 | 0 | 0 | ? | 0 | 0
Cc1ncc2c(c1CNC(=O)c1ccc3c(c1)OCO3)CCN(C(=O)c1csc3c1CCCC3)C2 | - | - | - | - | - | 0
N#C/C(=C/c1ccc(N2CCCCCC2)o1)c1cccc(F)c1 | 0 | 14.6µM | 11.2µM | 0 | 6.31µM | 0
CCc1cc2cc(C)ccc2nc1SCC(=O)Nc1cc(C)on1 | 0 | 9.2µM | 0 | 0 | 0 | 0
Cc1c(NC(=O)c2cnn3c2NC(c2ccccc2)CC3C(F)(F)F)c(=O)n(-c2ccccc2)n1C (centres undefined) | 0 | 0 | 0 | 0 | 0 | 0
CCCc1cc(C(=O)Nc2c(C)nn(Cc3c(Cl)cccc3Cl)c2C)no1 | 0 | ? | - | 0 | - | ?
CN=C1SC(CC(=O)Nc2cccc(C(F)(F)F)c2)C(=O)N1C (centres undefined) | 0 | 15µM | 0 | 0 | 0 | 0
COC(=O)c1cc(=O)n(Cc2ccc3c(c2)OCO3)c(=Nc2ccccc2)s1 | 0 | 0 | ? | ? | ? | ?
COc1ccc(CNc2nc3c(c(=O)n(Cc4ccc(Cl)cc4)c(=O)n3C)n2C)cc1 | 0 | 16.4µM | ? | ? | 0 | ?
COc1c(C(=O)Nc2ccc(Cc3ccncc3)cc2)ccc2ccccc12 | 0 | 2.9µM | 0 | 13µM | 0 | 0
CCc1ccc(-c2cc(C)no2)cc1S(=O)(=O)NCc1ccccc1OC | - | 0 | 0 | 0 | 0 | ?
N=c1c2c(-c3ccccc3)c(-c3ccccc3)oc2ncn1CCN1CCOCC1 | 0 | ? | ? | ? | ? | 0
CCc1cc(-c2[nH]ncc2-c2ccc3c(c2)OCO3)c(O)cc1O | 11µM | 9.2µM | ? | 0 | ? | ?
O=C(CSc1nc(C2CC2)nc2ccccc12)Nc1ccccc1 | 0 | 0 | 0 | 0 | 0 | 0
CC(C)C[C@@H](CN=[N+]=[N-])N1CCN(CCc2ccccc2)CCC1=O | - | 0 | - | 0 | - | -
O=C(N/N=C/c1cc(Br)ccc1OC(=O)c1ccc(Br)cc1)c1ccncc1 | ? | 0 | 20.6µM | ? | ? | 0
CCC(C)(C)C1CCC2(CC1)NC(=S)N(c1ccccc1)N2 (centres undefined) | - | 0 | ? | ? | 18µM | 0
O=C1NC(=O)C2(CCC(C3CCCCC3)CC2)N1 (centres undefined) | 0 | 4.1µM | 0 | ? | 0 | 0
CCOc1ccc(NC(=O)N2CCc3ccccc3C2)cc1 | 0 | 0 | 0 | 0 | 0 | 0
O=C(COc1ccccc1O)NNc1ccccc1 | 0[11.3 µM] | ? | 2.3µM | ? | 3.3µM | 0
CCn1c(=O)c(C(=O)NNC(=O)c2cccc(Cl)c2)c(O)c2ccccc21 | ? | ? | 13µM | 0 | ? | 0
Cc1nc([N+](=O)[O-])c(C(=O)OCc2ccccc2Br)n1C | 0 | 20.6µM | 0 | ? | 0 | 0
CC(=O)Nc1ccc(C(=O)Nc2ccc(-c3nc4ccccc4[nH]3)cc2)cc1 | - | ? | - | 0 | - | -
COc1cc(Nc2ncc3c(n2)CCN(Cc2cc(F)cc(F)c2)C3)cc(OC)c1 | ? | 8.2µM | - | ? | - | ?
SMILES | ATXN2 expr inh | KB-V1 cytotox | HT1080NT lethal | KB-3-1 cytotox | HT1080 IDH1KD tx | ATXN viability
CCC(C)c1ccccc1NC(=O)COC(=O)c1ccc2[nH]c3c(c2c1)CCCC3 (centres undefined) | ? | 21µM | 0 | ? | ? | ?
CC(C)(C)C(=O)Nc1ccc(C(=O)OC2CCCCC2)cc1 | 0 | ? | 12.6µM | 0 | ? | 0
CCC(=O)N1c2ccc(S(=O)(=O)N3CCN(c4ccc([N+](=O)[O-])cc4)CC3)cc2CC1C (centres undefined) | - | 0 | ? | 0 | 6.51µM | 0
CN(C)CC/C=C1/c2cc(F)ccc2Sc2ccc(Cl)cc21 | ? | 0 | 23µM | 0 | 16µM | 0
Cc1nc2c(C(=O)NCCc3ccccc3)cnn2c(C)c1Cc1c(F)cccc1Cl | 0 | 0 | - | 0 | - | 0
COc1ccc(NC(=O)Cc2nnc(SCC(=O)NC3CCCCC3C)n2C)cc1 (centres undefined) | 0 | 0 | 0 | 0 | 0 | 0
Nc1c(C(=O)Nc2cccc(C(=O)O)c2)sc2nc3c(cc12)CCCC3 | 4µM | 0 | 0 | 0 | 0 | 0
CC(C)(C)c1ccc(NC(=O)N2CCN(c3ccc([N+](=O)[O-])cn3)CC2)cc1 | 0 | ? | ? | ? | 23µM | 0
Cc1nc2ccc(NC(=O)c3cccc(S(=O)(=O)N(C)c4ccccc4)c3)cc2s1 | 28.2µM | ? | ? | ? | ? | ?
CCOCCCn1c(=NC(=O)c2cccnc2)c(C(=O)OCC)cc2c(=O)n3ccccc3nc21 | 0 | ? | 0 | ? | 0 | 0
CC(C)n1ncc2c(C(=O)N3CCN(Cc4ccc(Cl)s4)CC3)cc(C3CC3)nc21 | 0 | 8.2µM | 0 | ? | 0 | ?
C/C(=N/NC(=O)c1ccc(C)nc1)c1ccc2c(c1)CCCC2 | 0[11.3 µM] | 10µM | 16µM | ? | 23µM | 0
CCc1nnc2n1N=C(c1ccc([N+](=O)[O-])cc1)CS2 | 0 | 0 | 0 | 0 | 0 | 0
COCCN(C(=O)CCl)C(C(=O)NC1CCCCC1)c1ccccc1C (centres undefined) | ? | 20.6µM | ? | 13µM | 13µM | -
Cc1ncnc2nc[nH]c12 | - | 10.3µM | - | 3.26µM | - | -
CCOC(=O)c1c(C)sc2c1N(C(=O)CN(CC)CC)c1ccccc1S2 | 0 | 0 | 0 | 0 | 0 | ?
CCOc1c(OC(C)=O)ccc(/C=C/c2ccc3cccc(OC)c3n2)c1[N+](=O)[O-] | 0 | 16.4µM | 0 | 0 | 0 | 0
Cc1cc(Cl)ccc1NC(=S)N1CCN(Cc2ccccc2)CC1 | 0 | 23µM | 0 | 0 | 0 | 0
CN1C[C@@H]2C(c3ccccc3)C3(c4ccc(C#N)cc4)CC2(C3)[C@H]1c1ccccc1 (some centres undefined) | 0 | 0 | 0 | 0 | 0 | 0
Cc1cccc(C)c1-n1ncc(C(=O)N2CCN(c3ccccn3)CC2)c1C1CCN(C(=O)OC(C)(C)C)CC1 | ? | 0 | - | 0 | - | 0
Cc1ccc(Cl)cc1N1CCN(C(=O)c2cn(C3CCCCC3)c(=O)c3c2c2ccccc2n3C)CC1 | - | 0 | - | 0 | - | -
c1ccc(-c2noc(-c3ccncc3)n2)nc1 | 0 | 0 | 11.2µM | ? | ? | 0
COc1ccc(NC(C)C(=O)N/N=C/c2ccccc2OCc2cccc(Br)c2)cc1 (centres undefined) | 0 | ? | 0 | 23µM | 0 | ?
